Test [1] in a line: qHTS assay to identify small molecule antagonists of the estrogen receptor alpha (ER-alpha) signaling pathway using the BG1 cell line in the presence of 0.1 nM 17-beta-estradiol - cell viability counter screen (AID 1259241). Also: nearly all actives have a fitted effect of over 40% in size. Summed up: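 VM7Luc4E2 cells (endogenous full-length ER-alpha, 4xERE-luciferase), cultured 5 days in charcoal-stripped serum, exposed to compounds with 0.1 nM 17beta-estradiol (final) for 22 hr at 37C. Viability read in same wells as live-cell protease fluorescence after 30 min.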
In general terms: Quantitative high-throughput screening tests each substance at several concentrations.

Test [2] is described as follows: qHTS assay to identify small molecule antagonists of the androgen receptor (AR) signaling pathway using the MDA cell line in the presence of 0.5 nM R1881 - cell viability counter screen (AID 1259242). Also: nearly all actives have a fitted effect of over 45% in size. Summed up: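 Concentration-response screen of compounds for toxicity in MDA-kb2 reporter cells: 16 hr at 37C with 0.5 nM R1881, endpoint live-cell protease fluorescence measured in the reporter wells.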

Test [3] can be described thus: qHTS assay to identify small molecule phospholipidosis (PLD) inducers (AID 1259344; active = well fitted curve in the direction sought with a large enough effect; an effect the other way counts as inactive or inconclusive). An outline of the steps: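 After 4 h attachment on collagen I, HepG2 cells were dosed with compound alongside LipidTOX Red, kept 24 h at 37 C, fixed, and imaged for lamellar phospholipid pits.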
Test [4] can be described thus: qHTS assay to identify small molecule HDAC inhibitors (AID 1259364).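 Also: wild-type HCT-116 cells with endogenous class I/II HDAC activity; top concentration of the series differs between compounds; nearly all actives have a fitted effect of over 45% in size.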 An outline of the steps: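 Screening used wild-type human colon HCT-116 cells incubated overnight, dosed with compounds for 2 hours, and assayed with a homogeneous luminogenic HDAC I/II reagent for 30 minutes at room temperature.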
Test [5] is described as follows: qHTS assay to identify small molecule HDAC inhibitors - cell viability counter screen (AID 1259365). Also: series mostly up to about 92 µM; nearly all actives have a fitted effect of over 50% in size. Summed up: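 Wild-type HCT-116 cells, 1,500/well, cultured overnight, then compound-treated 2 h at 37 C. Viability measured as ATP luminescence with CellTiter-Glo after 30 min at room temperature.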
A short description of test [6]: qHTS assay to identify small molecule agonists of the sonic hedgehog signaling (Shh) pathway - cell viability counter screen (AID 1259366). Also: nearly all actives have a fitted effect of over 50% in size. Summed up: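 NIH/3T3-derived Gli1-Luc reporter cells, 2,000 per well, received compound after 4 h and were treated about 23 h at 37C. Viability measured in the same wells by CellTiter-Fluor fluorescence after 1 h.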
Test [7] can be described thus: qHTS assay to identify small molecule antagonists of the sonic hedgehog signaling (Shh) pathway - cell viability counter screen (AID 1259367). Also: nearly all actives have a fitted effect of over 55% in size. Summed up: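 Conditioned medium drove Shh signaling in 3T3 Gli1-Luc cells exposed to compounds at 37C and 5% CO2. Viability was determined from CellTiter-Fluor fluorescence, with reagent incubated 1 hr after 23 hr of treatment.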

A short description of test [8]: qHTS assay to identify small molecule agonists of the sonic hedgehog signaling (Shh) pathway (AID 1259368; calls by dose curve;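 also: NIH/3T3-derived 3T3Gli1-Luc cells carrying a stable Gli1-driven firefly luciferase reporter; series mostly up to about 92 µM; nearly all actives have a fitted effect of over 15% in size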). An outline of the steps: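 Hedgehog pathway agonism scored by increased firefly luciferase luminescence in 3T3Gli1-Luc cells treated 24 hr at 37 C; detection used a 30 min room-temperature reagent incubation.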
The nature of test [9]: qHTS assay to identify small molecule antagonists of the sonic hedgehog signaling (Shh) pathway (AID 1259369; calls by dose curve; also: nearly all actives have a fitted effect of over 45% in size). An outline of the steps:
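NIH/3T3 stable Gli1-Luc clone, 2,000 cells/well, 4hr settle; cpd + conditioned medium 24hr; Luc reagent 30min RT; luminescence.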

Test [10] deals with Estrogen receptor beta (Homo sapiens) (UniProt Q92731). Description: qHTS assay to identify small molecule agonists of the estrogen receptor beta (ER-beta) signaling pathway (AID 1259377; active = well fitted activation curve with a large enough effect in the signal ratio in the repeat runs, not every such curve was filed as active; the % refers to the signal ratio; also: potency is read from the fitted curve at half-maximal effect). Summed up: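 ER-beta-UAS-bla HEK293T cells in medium with 2% charcoal-stripped FBS were exposed to compounds for 16 h at 37C. Beta-lactamase reporter activity was read as fluorescence after 2 h with LiveBLAzer B/G FRET substrate at room temperature.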
Estrogen receptor beta (Homo sapiens), sequence (Q92731 whole entry, looked up): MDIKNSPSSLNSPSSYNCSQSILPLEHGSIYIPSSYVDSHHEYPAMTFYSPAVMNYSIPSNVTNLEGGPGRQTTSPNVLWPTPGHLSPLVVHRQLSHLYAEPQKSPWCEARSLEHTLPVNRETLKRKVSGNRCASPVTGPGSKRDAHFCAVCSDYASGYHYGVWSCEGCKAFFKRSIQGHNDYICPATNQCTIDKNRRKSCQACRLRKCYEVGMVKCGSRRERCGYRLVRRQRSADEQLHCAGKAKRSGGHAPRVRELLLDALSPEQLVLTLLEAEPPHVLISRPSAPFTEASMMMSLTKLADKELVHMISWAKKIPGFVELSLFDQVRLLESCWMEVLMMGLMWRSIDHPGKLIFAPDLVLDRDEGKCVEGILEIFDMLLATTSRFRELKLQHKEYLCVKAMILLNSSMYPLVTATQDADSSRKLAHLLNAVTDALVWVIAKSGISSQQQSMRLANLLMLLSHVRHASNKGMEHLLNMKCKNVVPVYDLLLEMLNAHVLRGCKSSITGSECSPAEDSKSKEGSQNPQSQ

The target is the same in test [11]. Description: qHTS assay to identify small molecule antagonists of the estrogen receptor beta (ER-beta) signaling pathway (AID 1259378; active = well fitted inhibition curve with a large enough effect in the signal ratio in the repeat runs, not every such curve was filed as active; the % refers to the signal ratio). Summed up:
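ER-beta-UAS-bla HEK293T (GripTite) cells in 2% charcoal-stripped FBS medium were preincubated 6 hr at 37C, dosed with compound, then stimulated with 1 nM E2 (final) for 16 hr; beta-lactamase reporter read by B/G FRET fluorescence after 2 hr substrate loading.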

A short description of test [12]: qHTS assay to identify small molecule agonists of the estrogen receptor beta (ER-beta) signaling pathway - cell viability counter screen (AID 1259380). Also: nearly all actives have a fitted effect of over 30% in size. An outline of the steps: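 Measured: luminescence from CellTiter-Glo after 30 min at room temperature, added to wells already read for the LiveBLAzer FRET reporter (2 hr substrate); ER-beta-UAS-bla HEK293T cells had 16 hr compound treatment at 37C, 5% CO2.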

Test [13] in a line: qHTS assay to identify small molecule antagonists of the estrogen receptor beta (ER-beta) signaling pathway - cell viability counter screen (AID 1259382). Also: series mostly up to about 92 µM; nearly all actives have a fitted effect of over 55% in size. An outline of the steps: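 Readout: luminescence, CellTiter-Glo, same wells as bla assay. System: ER-beta-UAS-bla GripTite HEK293T, 2% charcoal-stripped FBS. Exposure: compounds plus 1nM 17-beta-estradiol, 16 hr, 37C.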
Test [14] in a line: qHTS assay to identify small molecule agonists or antagonists of the thyroid stimulating hormone receptor (TSHR) signaling pathway - wild type cell line counter screen (AID 1259384; calls by dose curve). Summed up:
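Wild-type HEK293 cells were plated 18 h at 37 C/5% CO2, pin-dosed with compound plus Ro20-1724 medium, held 30 min at room temperature, then given cAMP-d2 and anti-cAMP-cryptate; fluorescence was read after 1 h. Fifteen concentrations, triplicate.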

For test [15], the target named is Thyrotropin receptor (Homo sapiens) (UniProt P16473). Description: qHTS assay to identify small molecule antagonists of the thyroid stimulating hormone receptor (TSHR) signaling pathway (AID 1259385; calls by dose curve; also: nearly all actives have a fitted effect of over 20% in size). Summed up: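 TSHR-HEK293 cells were plated and held 18 h at 37C/5% CO2, then given compound plus Ro20-1724 and stimulated with TSH at 1.5 ng/mL final. After 30 min at room temperature, cAMP was detected with cAMP-d2/anti-cAMP-cryptate (1 h) by fluorescence.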
Thyrotropin receptor (Homo sapiens), sequence (P16473 whole entry, looked up): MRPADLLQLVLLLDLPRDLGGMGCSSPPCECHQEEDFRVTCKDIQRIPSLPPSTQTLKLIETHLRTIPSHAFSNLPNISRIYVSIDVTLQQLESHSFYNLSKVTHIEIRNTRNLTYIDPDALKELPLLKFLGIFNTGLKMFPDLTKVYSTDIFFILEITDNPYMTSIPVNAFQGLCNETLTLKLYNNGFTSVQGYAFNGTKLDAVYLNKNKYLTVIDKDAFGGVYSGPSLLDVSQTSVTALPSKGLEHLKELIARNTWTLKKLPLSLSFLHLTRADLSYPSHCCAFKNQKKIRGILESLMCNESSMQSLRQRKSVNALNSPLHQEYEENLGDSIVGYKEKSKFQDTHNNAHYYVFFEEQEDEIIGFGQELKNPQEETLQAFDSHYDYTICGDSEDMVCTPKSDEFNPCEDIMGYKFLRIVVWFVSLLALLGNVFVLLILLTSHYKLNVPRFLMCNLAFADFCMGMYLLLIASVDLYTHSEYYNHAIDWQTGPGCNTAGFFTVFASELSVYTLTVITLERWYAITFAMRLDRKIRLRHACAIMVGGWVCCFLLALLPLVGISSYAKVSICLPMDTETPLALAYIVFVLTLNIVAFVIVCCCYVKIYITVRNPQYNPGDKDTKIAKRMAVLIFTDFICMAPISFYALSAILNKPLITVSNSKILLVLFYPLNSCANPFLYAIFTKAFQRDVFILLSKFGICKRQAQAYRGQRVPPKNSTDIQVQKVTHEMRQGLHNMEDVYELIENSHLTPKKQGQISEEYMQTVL

Test [16] is described as follows: qHTS assay to identify small molecule agonists of the androgen receptor (AR) signaling pathway in the presence of an antagonist - cell viability counter screen (AID 1259379).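 Also: MDA-kb2 human breast cancer cells carrying an MMTV luciferase reporter; series mostly up to about 92 µM; nearly all actives have a fitted effect of over 25% in size.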 Summed up:
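MDA-kb2 viability measured by CellTiter-Fluor fluorescence in the same wells as the luciferase signal; nilutamide 3.0uM final; 15-point compound titration; 16 hr at 37C.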

The target in test [17] is Estrogen receptor (Homo sapiens) (UniProt P03372). Description: qHTS assay to identify small molecule agonists of the estrogen receptor alpha (ER-alpha) signaling pathway in the presence of an antagonist (AID 1259383; calls by dose curve; also: top concentration of the series differs between compounds; nearly all actives have a fitted effect of over 15% in size). An outline of the steps:
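Quantitative HTS confirmation: compounds titrated at 15 concentrations onto estrogen-deprived VM7Luc4E2 cells carrying a four-ERE luciferase construct, with ICI-182,780 present at 10.0nM final. Signal is luminescence after 22hr exposure.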

Results filed as inconclusive are left out. Active and inactive are the calls of the source. Unless noted, calls follow the shape of the dose curve; as a rule, active = well fitted curve in the direction sought with a large enough effect in the repeat runs; inconclusive = weak or mixed curves; inactive = no such curve, though single readings can be large; an effect the other way counts as inactive or inconclusive.

Estrogen receptor (Homo sapiens), sequence (P03372 whole entry, looked up): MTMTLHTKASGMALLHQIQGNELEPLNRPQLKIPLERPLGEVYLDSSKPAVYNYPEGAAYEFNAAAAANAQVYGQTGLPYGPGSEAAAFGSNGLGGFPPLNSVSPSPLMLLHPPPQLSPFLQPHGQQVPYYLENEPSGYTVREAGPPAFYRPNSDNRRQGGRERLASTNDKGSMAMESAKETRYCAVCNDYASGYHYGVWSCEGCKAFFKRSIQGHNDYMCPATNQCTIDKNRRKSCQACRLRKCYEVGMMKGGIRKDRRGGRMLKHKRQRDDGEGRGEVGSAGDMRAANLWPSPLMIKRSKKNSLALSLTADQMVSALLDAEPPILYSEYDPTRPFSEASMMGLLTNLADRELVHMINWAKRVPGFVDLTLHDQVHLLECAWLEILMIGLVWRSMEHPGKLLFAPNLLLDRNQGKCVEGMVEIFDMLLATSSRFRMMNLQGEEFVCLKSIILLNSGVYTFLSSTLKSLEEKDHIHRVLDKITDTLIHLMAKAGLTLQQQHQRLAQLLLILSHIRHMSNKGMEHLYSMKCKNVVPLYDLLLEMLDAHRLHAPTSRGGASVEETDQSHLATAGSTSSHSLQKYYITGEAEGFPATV

Turning to `C[N+](C)(C)CCOC(=O)C(O)(c1ccccc1)c1ccccc1`, the Potency result in test [1], in test [2], in test [4], in [5], in test [6] and in [7] was “inactive” in each case. In addition, the Potency result in [8], in test [9], in test [10], in test [11], in test [12] and in test [13] was “inactive” in each case. Also, in [3], the compound was called inactive.
For `C[C@H]1[C@@H]2Cc3ccc(O)cc3[C@@]1(C)CCN2C`, the Potency result in test [1], in test [2], in [4], in test [5], in test [6] and in test [7] was “inactive” in each case. The Potency result in test [8], in test [10], in test [11], in test [12], in test [13] and in test [15] was “inactive” each time. For the same compound, the compound was classed as inactive in test [3] and in [14].
With `CC(C)CCCCCCCOC(=O)c1ccccc1C(=O)OCCCCCCCC(C)C`, the Potency result in [1], in test [2], in [4], in test [5], in test [6] and in test [7] was “inactive” each time. Also, the Potency result in test [8], in test [9], in test [10], in test [11], in test [16] and in test [12] was “inactive” throughout. In addition, the Potency entry in [13] and in test [15] was “inactive” each time. Also, the result in test [14] was inactive.
Consider `C[C@]12CC[C@H]3[C@@H](CCC4=CC(=O)CC[C@@H]43)[C@@H]1CC[C@@H]2OC(=O)CCc1ccccc1`, for which the Potency entry in test [1], in test [2], in [4], in test [5], in test [6] and in test [7] was “inactive” in each case. Also, the Potency entry in test [8], in [12], in test [13] and in [15] was “inactive” each time. The compound was called inactive in test [3] and in [14]. Also, the Potency in test [10] was 3.35 µM (active).
For `O=S(=O)(c1ccccc1)c1ccccc1`, the Potency result in test [1], in test [2], in [4], in [5], in test [6] and in test [7] was “inactive” throughout. The Potency result in test [8], in [9], in test [10], in [11], in test [16] and in [13] was “inactive” in each case. For the same compound, in test [15], the Potency entry was “inactive”. Also, the compound was called inactive in test [14].
For `Cc1cccc(C)c1NC1=NCCCS1`, the Potency entry in test [1], in test [2], in test [4], in [5], in test [6] and in [7] was “inactive” each time. The Potency result in test [8], in test [9], in test [16], in test [12], in test [13] and in [17] was “inactive” each time. For the same compound, the Potency result in [15] was “inactive”. For the same compound, the compound was classed as inactive in test [3] and in test [14].
As to `Nc1cc(Cl)cc(C(=O)O)c1Cl`, the Potency result in test [1], in test [2], in test [4], in test [5], in test [6] and in test [7] was “inactive” each time. Further, the Potency result in [8], in test [9], in [10], in test [11], in test [16] and in [12] was “inactive” each time. Further, the Potency entry in test [13] was “inactive”.
Take `CCC(C)Cl` (configuration not stated): the Potency result in test [1], in [2], in test [4], in test [5], in test [6] and in test [7] was “inactive” in each case. Also, the Potency result in test [8], in test [9], in test [10], in test [11], in test [12] and in [13] was “inactive” throughout. Moreover, the Potency result in [17] and in test [15] was “inactive” in each case. Besides, the call in test [14] was inactive.
